gsp antag: gsp mutant antagonism | gsp-mutant cells, cAMP HTRF, 30 min | Potency, µM (highest dose often 76.9 µM), for the others: top-dose activity change, negative = inhibition, actives largely listed as inhibitors | 0.4% of 340,000 active | AID 624288; calls by dose curve; cell line not stated here;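 note: intracellular cAMP measured with PDE inhibitor Ro 20-1724 present during compound exposure; potency is the fitted concentration of half-maximal effect; % is set by controls: 0 for no effect and ±100 for the full control effect; nearly all actives have a fitted effect of over 65% in size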
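G418-selected cells were plated in DMEM/10% FBS for 16-24 h at 37C, then treated with compounds plus the PDE inhibitor […] (300 uM solution added) for 30 min at 37C. Intracellular cAMP was measured by HTRF after 30 min lysis at room temperature.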
RXFP1 ag: activates the human relaxin receptor RXFP1 | HEK293T-RXFP1 cAMP TR-FRET, 30 min; response scale: percent of porcine relaxin response, buffer zero | Potency, µM (doses to about 57.5 µM), without a hit: top-dose activation, actives largely listed as activators | 0.3% of 370,000 active; active = well fitted activation curve with a large enough effect; inconclusive = small, poorly fitted or top-dose-only effect; note: potency is the fitted concentration of half-maximal effect; % is set by controls: 0 for no effect and ±100 for the full control effect; nearly all actives have a fitted effect of over 60% in size
Target sequence (Q9HBX9 whole entry, looked up): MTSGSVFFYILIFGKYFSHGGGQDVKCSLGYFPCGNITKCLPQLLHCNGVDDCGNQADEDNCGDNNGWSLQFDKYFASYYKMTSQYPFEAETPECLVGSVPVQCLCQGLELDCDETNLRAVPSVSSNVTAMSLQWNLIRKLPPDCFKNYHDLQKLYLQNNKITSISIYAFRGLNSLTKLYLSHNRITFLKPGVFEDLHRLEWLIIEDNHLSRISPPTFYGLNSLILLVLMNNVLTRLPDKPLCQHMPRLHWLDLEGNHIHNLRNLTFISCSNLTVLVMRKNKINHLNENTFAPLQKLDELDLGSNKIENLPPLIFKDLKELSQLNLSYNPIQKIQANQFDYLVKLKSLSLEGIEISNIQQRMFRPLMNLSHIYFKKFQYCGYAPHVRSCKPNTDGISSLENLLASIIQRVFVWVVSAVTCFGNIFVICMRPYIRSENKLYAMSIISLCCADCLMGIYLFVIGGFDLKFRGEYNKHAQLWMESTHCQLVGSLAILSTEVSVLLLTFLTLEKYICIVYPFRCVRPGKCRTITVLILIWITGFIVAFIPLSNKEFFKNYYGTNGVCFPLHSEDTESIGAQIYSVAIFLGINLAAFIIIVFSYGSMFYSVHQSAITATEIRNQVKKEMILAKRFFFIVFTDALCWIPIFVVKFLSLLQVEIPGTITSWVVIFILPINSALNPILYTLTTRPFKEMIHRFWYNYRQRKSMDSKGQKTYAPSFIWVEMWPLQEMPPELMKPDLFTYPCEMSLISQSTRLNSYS
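cAMP rise read by TR-FRET after 30 min, 37C compound exposure (up to 58 uM) in RXFP1-transfected HEK293 cells with Ro 20174 present. EC50 from Hill-equation fits, with 29 nM porcine relaxin as 100% and buffer as basal.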
RXFP1 antag: blocks the human relaxin receptor RXFP1 | HEK293-RXFP1, relaxin-stimulated cAMP HTRF, 30 min; hits give low values | Q9HBX9 | AID 1259400 | 0.59% of 350,000 active | activity change, negative = inhibition, % at 57.5 µM;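 active = activity change of -60% or lower, but not beyond a set lower limit; inconclusive = change between -60% and -40%, or beyond the set limit; inactive = change above -40%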; note: % is set by controls: 0 for no effect and ±100 for the full control effect
TRPV1 potentiator: human TRPV1 potentiation | Q8NER1 | TRPV1-expressing cells, Fluo-8 calcium influx, capsaicin EC20 potentiation | potentiation, % at 8.33 µM | 0.02% of 320,000 active | AID 540277; in the data active = potentiation above about 80%; inconclusive = between about 30% and that limit; note: 0% is about no effect
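Fluo-8 calcium influx in TRPV1-expressing cells, kinetic read (ex 480/em 520 nm). Compound added and read 3 min for agonist activity, followed by capsaicin at EC20 final and 2 min further read for enhancement.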
TRPV1 ag: agonists of human vanilloid receptor 1 (TRPV1); Q8NER1; TRPV1-expressing cells, Fluo-8 calcium influx, agonist mode; activation, % at 8.33 µM; 0.19% of 320,000 active; AID 540275; in the data active = activation above about 80%; inconclusive = between about 30% and that limit; note: 0% is about no effect
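TRPV1-expressing cells were cultured overnight at 35.5C and loaded with Fluo-8 calcium dye for 40 to 90 min at room temperature. After a 10 s baseline, compound was added and calcium influx was read kinetically for 3 min (ex 480/em 520 nm).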
gsp ag: activates gsp, the McCune-Albright syndrome mutation. Potency, µM (highest dose often 76.9 µM), without a hit: at the highest dose activation (cAMP increase), usual class: activators. AID 624287. gsp mutant cells, cAMP HTRF, 30 min. 0.13% of 340,000 active; active = well fitted activation curve with a large enough effect; inconclusive = small, poorly fitted or top-dose-only effect, or another doubt; inactive = no such curve, though single readings can be large or run the other way; cell line not stated here;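 note: phosphodiesterase inhibitor Ro 20-1724 added with compounds to block cAMP breakdown; potency is the fitted concentration of half-maximal effect; nearly all actives have a fitted effect of over 60% in size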
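Cells stably selected in G418 were plated at 2000/well, grown 16-24 hr, then given compounds in DMSO with the PDE inhibitor […] (300 uM solution added) for 30 min at 37C; cAMP was read by HTRF.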
An asterisk follows results filed as active; ? = inconclusive; · = no result shown; ! = not active in a repeat; [ ] = another dose, or the depositor's remark. Sampled rows, rich in hits. Any-hit rate of the full collection: about 1.1%.

SMILES | gsp antag | RXFP1 ag | RXFP1 antag | TRPV1 potentiator | TRPV1 ag | gsp ag
Cc1[nH]c2ccccc2c1/C=N/NC(=O)c1cc(C(C)C)[nH]n1 | -6% | 1% | · | 6 | -5 | -43%
Cc1cc(NC(=O)c2cccc(Oc3ccccc3)c2)n[nH]1 | -2% | 2% | 2 | -10 | 21 | 17%
COc1cc(OC)cc(C(=O)NCCOC23CC4CC(CC(C4)C2)C3)c1 | -16% | 1% | -6 | -6 | 19 | 2.5µM*
CC(Oc1ccc2ccc(=O)oc2c1)C(=O)N1CCOCC1 (stereo not given) | 8% | 5% | 17 | 5 | -2 | -7%[15.4 µM]
COc1cccc(Oc2cncnc2-c2ccc(OC)cc2O)c1 | 28µM* | 1% | -4 | -8 | 14 | 14%
COc1ccc(OC)c(-c2cc(C3CCN(c4cc(Cl)nc(N)n4)CC3)[nH]n2)c1 | 35µM* | 0% | -26 | · | · | -65%
O=S(=O)(Nc1cccc(-c2ccc(N3CCCCCC3)nn2)c1)c1ccc(F)cc1 | ? | 2% | -76*! | -13 | ? | ?
CCc1ccc(NC(=O)CN(c2ccc(OC)cc2)S(=O)(=O)c2c(C)nn(C)c2C)cc1 | -19% | -1% | -113* | -30 | 1 | ?
CCCCCCCCCCCCOCCO | · | · | -8 | · | · | ·
Cc1ccc2cc(CCNC(=O)c3cc4ccccc4o3)c(=O)[nH]c2c1C | 35µM* | 1% | · | ? | 2 | 6%
O=C(CSc1nnc(-c2cccs2)n1C1CC1)NCC1CCCO1 (stereo not given) | 13% | 1% | -1 | -1 | -5 | -20%
O=C(CCc1ccccn1)N1CCCC(Nc2ccc(F)cc2)C1 (stereo not given) | -5% | 0% | 14 | ? | -5 | 19%
CCOC(=O)c1[nH]c(C)c(C(=O)c2ccc(C)cc2)c1C | 20% | 9% | -1 | 0 | 90* | -3%
COc1cc(NC(=O)c2noc3c2CC(C)CC3)c(OC)cc1Cl (stereo not given) | · | -4% | 18 | · | · | ·
Cc1ccccc1CS(=O)(=O)Cc1ccc(C(=O)NCCc2ccc(Cl)cc2)o1 | · | 6% | -96* | · | · | ·
CCCCN1C(=O)C(=O)N(CC(=O)c2cc(C)n(C3CC3)c2C)C1=O | 3% | -3% | -3 | -14 | 12 | 23%[15.4 µM]
Oc1ccc(/C=N/Nc2nc(-c3ccc(Cl)cc3)cc(C(F)(F)F)n2)cc1 | ? | 1% | -61* | -18 | 25 | 23%
Cc1cc(C)cc(N2C(=O)CSC23C(=O)N(Cc2c(F)cccc2Cl)c2ccccc23)c1 (stereo not given) | · | -1% | · | · | · | ·
O=C1NNC(c2ccccc2)=N/C1=C\c1ccccc1Cl | -16% | -1% | -18 | -14 | 94* | -18%[15.4 µM]
O=C(CNC(=O)N1CC(=O)Nc2ccccc21)NCc1ccccc1Cl | 4% | -1% | -61* | 21 | -2 | -1%
O=[N+]([O-])c1ccc(C=NNC(=S)NN=Cc2ccc([N+](=O)[O-])cc2)cc1 | -24% | · | -62* | · | · | -46%
CC(=O)c1cccc(NC(=O)c2nc3ccccc3n(C)c2=O)c1 | · | 16µM* | 22 | · | · | ·
O=c1c2sccc2nc(SCc2cc(=O)n3cc(Br)ccc3n2)n1Cc1ccccn1 | 6% | 25µM* | 12 | 4 | -3 | 25%[15.4 µM]
O=C(CSC1=Nc2ccccc2N=C(c2ccc(F)cc2)C1)Nc1ccc(Cl)cc1 | · | 2% | · | · | · | ·
c1ccc(Cn2c(-c3ccccc3)nc3nc4ccccc4nc32)cc1 | -17% | 5% | -12 | 16 | 21 | 27%
SMILES | gsp antag | RXFP1 ag | RXFP1 antag | TRPV1 potentiator | TRPV1 ag | gsp ag
c1ccc(CSc2nc3ncncc3[nH]2)cc1 | 5% | 0% | 15 | 3 | 0 | ?
COc1ccc(-c2c3c([nH]c(=S)c2C#N)CCC3)cc1 | 17% | 32µM* | 16 | 11 | 4 | 4.5µM*
Cc1ccc(-c2nc3ncccc3o2)cc1NC(=O)C(C)(C)C | -11% | 3% | -1 | 1 | -1 | -13%
CC12CCC(=O)N1C(C(=O)Nc1nc3ccc(Cl)cc3s1)CS2 (stereo not given) | -16% | 0% | -60* | -6 | 2 | 4%[15.4 µM]
CC(C)NC(=O)/C(C#N)=C/c1cccc(NC(=O)c2ccccc2Cl)c1 | 7% | 3% | -63* | 15 | 4 | -6%[15.4 µM]
CCOC(=O)CS(=O)(=O)c1nc(-c2ccccc2)cc(C(F)(F)F)n1 | 6%[15.4 µM] | 0% | -78* | -2 | 11 | 12%
CC(C)(C)c1ccc(C(=O)Nc2ccc3c(c2)C(=O)NC3=O)cc1 | 7% | 9% | · | -11 | 86* | 19%
Brc1cc(Br)c2ncnc(N3CCCCC3)c2c1 | 3% | 25µM* | 29 | -10 | 8 | 14µM*
C[C@H](CO)N1C[C@H](C)[C@H](CN(C)C(=O)c2ccccn2)Oc2ncc(Br)cc2C1=O | · | · | 5 | · | · | -30%
Cc1ccc(C)n1N1C(=O)/C(=C\c2ccc(Cl)cc2)SC1=S | ? | 0% | -35 | 12 | 1 | 10%
CC1CCN(C(=O)CN2C(=O)C(C)(C)Oc3ccc(C(=O)NC(C)C)cc32)CC1 | -9% | 2% | 7 | ? | -2 | -20%[15.4 µM]
Cc1nc(-c2ccc(F)cc2)c(CC(=O)N(C)CC(=O)Nc2ccccc2Cl)s1 | -4% | 0% | 7 | -1 | -2 | 14%
O=C1OC2(c3ccccc31)c1cc(I)c(O)c(I)c1Oc1c2cc(I)c(O)c1I | · | -35% | · | -23 | 88* | ·
COc1ccc(/C=N/NC(=O)c2ccc(=O)n(C)c2)cc1OC | 5% | 2% | -1 | 6 | -1 | -1%[15.4 µM]
O=C(Nc1ccc(N2CCCC2)cc1)c1cccc(Cl)c1Cl | -23% | -1% | -26 | -27 | 81* | 1%[15.4 µM]
O=C(Cc1ccccc1F)Nc1nc(-c2ccc(F)cc2)cs1 | -16% | -1% | -93* | -3 | ? | -5%
Cn1c(=O)c2c(nc(N3CCCC3)n2C)n(C)c1=O | -5% | 15% | -2 | -1 | 3 | 20µM*
Cc1noc(C)c1NC(=O)Nc1cccc2c1O[C@@H](CN(C)C(=O)Nc1ccc3c(c1)OCO3)[C@@H](C)CN([C@H](C)CO)C2=O | 6% | · | · | · | · | ·
Cc1nn2c(=O)c3c4c(sc3nc2n1-c1ccccc1)COC(C)(C)C4 | -3% | -1% | -6 | -24 | 16 | -18%

Compound activity from PubChem.
